Out of some 310,000 compounds screened, about 14,000 (4.5%) showed an effect of 50% or more. The effect is printed as a negative number. This excerpt belongs to a sample that is enriched for strong results.
Molecular target: human ether-à-go-go-related gene (hERG) potassium channel (human, UniProt Q12809)
Experiment: primary screen, population patch clamp on CHO cells stably expressing hERG; higher = less effect of the substance
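Further: peak tail current of the secondary pulse compared with the same well before compound.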

human ether-à-go-go-related gene (hERG) potassium channel, sequence (Q12809 whole entry, looked up): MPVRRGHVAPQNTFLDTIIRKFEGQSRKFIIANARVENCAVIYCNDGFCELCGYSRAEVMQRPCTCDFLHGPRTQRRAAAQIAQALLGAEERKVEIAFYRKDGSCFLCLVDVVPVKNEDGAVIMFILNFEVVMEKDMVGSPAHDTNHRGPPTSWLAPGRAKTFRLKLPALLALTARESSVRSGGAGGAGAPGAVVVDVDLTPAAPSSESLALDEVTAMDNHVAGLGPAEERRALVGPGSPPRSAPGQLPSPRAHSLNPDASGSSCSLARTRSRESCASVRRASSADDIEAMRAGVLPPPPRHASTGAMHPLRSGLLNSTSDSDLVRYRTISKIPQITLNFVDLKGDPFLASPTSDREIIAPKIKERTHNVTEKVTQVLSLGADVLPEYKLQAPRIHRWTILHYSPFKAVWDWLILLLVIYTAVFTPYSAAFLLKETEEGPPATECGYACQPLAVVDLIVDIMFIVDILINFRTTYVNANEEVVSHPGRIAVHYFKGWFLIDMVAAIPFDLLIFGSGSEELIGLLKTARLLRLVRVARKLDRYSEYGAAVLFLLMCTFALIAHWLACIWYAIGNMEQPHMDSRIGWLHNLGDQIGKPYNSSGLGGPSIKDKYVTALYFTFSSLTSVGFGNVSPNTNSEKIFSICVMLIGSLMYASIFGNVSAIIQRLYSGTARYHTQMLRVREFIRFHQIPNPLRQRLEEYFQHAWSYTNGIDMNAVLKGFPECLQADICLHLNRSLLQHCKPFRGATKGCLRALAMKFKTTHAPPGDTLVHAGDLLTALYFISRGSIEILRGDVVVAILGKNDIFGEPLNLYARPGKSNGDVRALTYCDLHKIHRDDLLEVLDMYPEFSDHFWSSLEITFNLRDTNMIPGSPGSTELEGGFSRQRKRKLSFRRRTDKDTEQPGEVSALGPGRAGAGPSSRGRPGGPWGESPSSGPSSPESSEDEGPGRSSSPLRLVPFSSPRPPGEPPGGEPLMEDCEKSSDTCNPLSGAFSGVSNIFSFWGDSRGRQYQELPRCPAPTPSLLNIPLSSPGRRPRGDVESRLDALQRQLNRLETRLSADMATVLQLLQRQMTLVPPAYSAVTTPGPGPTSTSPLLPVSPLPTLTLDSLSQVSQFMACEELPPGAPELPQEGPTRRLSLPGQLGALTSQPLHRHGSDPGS

| SMILES | hERG current change (%, negative = inhibition) at 10uM |
| --- | --- |
| CCO[C@@H]1OC(C(=O)N2CCCCCCC2)=C[C@H](c2ccc(C(F)(F)F)cc2)[C@H]1CCCO | -21.4% |
| O=C(c1ccc(Cl)cc1Cl)N1CCC(C(=O)N2CCOCC2)CC1 | 9.99% |
| c1ccc(-c2ccc(CN3C[C@@H]4C(c5ccccc5)C5(c6ccccc6)CC4(C5)[C@H]3c3ccccc3)cc2)cc1 (stereo partly drawn) | -5.02% |
| COc1ccc(C(=O)Nc2ccnn2C2CCN(C3CCC3)CC2)cc1 | 20.7% |
| O=C(c1ccco1)N1CCN(C(=O)c2cn(-c3ccccc3)nc2-c2ccccc2)CC1 | -86.5% |
| Cc1ccc(C(=O)OCC(=O)Nc2cccc(S(=O)(=O)NC3=NCCCCC3)c2)c(C)c1 | -15.4% |
| CCOc1cc(CN2CCCC(CNC(=O)c3ccc(F)cc3)C2)ccc1OC (stereo not drawn) | -66.2% |
| CCc1cc2c(NCCC(=O)O)nc(C)nc2s1 | 24.2% |
| S=C(NCc1ccco1)N1CCN(Cc2ccco2)CC1 | 1.76% |
| NC(=O)[C@H]1CC2(CC(c3cccc(NC(=O)COc4ccc(Cl)cc4)c3)=NO2)CN1C(=O)c1ccc(Cl)cc1 (stereo partly drawn) | -9.96% |
| CCOC(=O)C1CCCN(C(=O)COc2ccc(N(C)S(=O)(=O)c3ccc(C)cc3)cc2)C1 (stereo not drawn) | -56.8% |
| CC(C)C[C@H]1CN=C(N(C)C)N1CCCCc1ccccc1 | -64.7% |
| Cl.Clc1cccc(Cl)c1CNC1CCCC1 | 13.5% |
| c1coc(-c2nc3c4c5c(sc4ncn3n2)CCCC5)c1 | 10.6% |
| C/C(=N\NC(=O)CCC(=O)Nc1ccc(C)c(C)c1)C1CC1 | 10.7% |
| O/N=C/c1ccnc(SCc2ccccc2)n1 | -12.1% |
| Nc1[nH]n2c(=O)c3c(nc2c1N=Nc1ccc(Cl)cc1)CCCC3 | -8.56% |
| CCCCCN(C(=O)NC(=O)NC(C)CC)S(C)(=O)=O (stereo not drawn) | 9.23% |
| CC(C)n1cc(CN2CCC(n3nccc3NC(=O)CCCc3ccccc3)CC2)cn1 | -26% |
| CN(CCc1ccccc1)C1CCCN(S(=O)(=O)CC(F)(F)F)C1 (stereo not drawn) | -3.61% |
| Cc1ccc2nc3c(c(Nc4ccc5c(c4)OCCO5)c2c1)CCC3.Cl | -51.7% |
| O=C(NC1CCCN(C2Cc3ccccc3C2)C1)c1ccc(F)cc1Cl (stereo not drawn) | -71.1% |
| COCc1ccc(C(=O)N(C)C2CCCN(Cc3ccccc3F)C2)o1 (stereo not drawn) | 0.722% |
| CN(C)S(=O)(=O)c1ccc(NC(=O)COc2ncnc3sccc23)cc1 | 15.7% |

From article PMC4336329 (PLoS ONE, 2015)
